Experimental data reported in PubChem BioAssay (NCI).
The panel holds about 79,000 compounds, 15% with a hit somewhere; the sample as a whole holds those more often. Activity calls are given as the source filed them. No stated cut-off is given here; in the data, active means growth inhibition above about 70%; inactive means the rest.

Assays:
[1] = NCI Yeast Anticancer Drug Screen. Data for the wt1 strain (AID 149);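 further: 0% = growth of vehicle-treated wt1 cultures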; settings: S. cerevisiae wt1 strain (SPY 50644) growth inhibition, active compounds read high
In short: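 Yeast wt1 strain exposed to compounds; growth inhibition measured relative to vehicle-treated controls.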

[2] = NCI Yeast Anticancer Drug Screen. Data for the mgt1 strain (AID 153); settings: S. cerevisiae mgt1 mutant growth inhibition, active compounds read high
In short: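 Compounds were applied to mgt1 mutant yeast, and growth was then compared against vehicle-treated control cultures to give percent inhibition.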

[3] = NCI Yeast Anticancer Drug Screen. Data for the rad50 strain (AID 155);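 further: 0% = growth of vehicle-only cultures of the same strain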; settings: S. cerevisiae rad50 strain growth inhibition, active compounds read high
In short: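 Yeast carrying a defined DNA repair defect were exposed to test compounds, and growth was compared with vehicle-treated controls to give percent inhibition.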

[4] = NCI Yeast Anticancer Drug Screen. Data for the mec2-1 strain (AID 157); settings: S. cerevisiae mec2-1 strain, active compounds read high
In short: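 Compounds were applied to mec2-1 yeast cells. Their growth was then compared with that of vehicle-treated cultures to give growth inhibition.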

[5] = NCI Yeast Anticancer Drug Screen. Data for the rad14 strain (AID 159);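 further: 0% = growth of vehicle-treated control cultures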; settings: S. cerevisiae rad14 strain growth inhibition, active compounds read high
In short: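 Yeast cells carrying a defined DNA-repair defect were exposed to compounds, and growth inhibition was calculated relative to vehicle-treated control cultures.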

[6] = NCI Yeast Anticancer Drug Screen. Data for the sgs1 mgt1 strain (AID 161);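 further: 0% = growth of cultures given vehicle only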; settings: S. cerevisiae sgs1 mgt1 strain, active compounds read high
In short: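 Growth of a repair-deficient yeast mutant was monitored after compound treatment and expressed as inhibition relative to vehicle-treated cultures.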

[7] = NCI Yeast Anticancer Drug Screen. Data for the CLN2oe strain (AID 163);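 further: 0% = growth of vehicle-only control cultures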; settings: S. cerevisiae CLN2oe strain, active compounds read high
In short: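 Cells of an engineered yeast line with disturbed cell-cycle regulation are treated with compound. Inhibition of growth is then calculated relative to the vehicle-treated reference.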

[8] = NCI Yeast Anticancer Drug Screen. Data for the cln2 rad14 strain (AID 165);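 further: 0% = growth equal to vehicle treated cultures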; settings: S. cerevisiae cln2 rad14 strain, active compounds read high
In short: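 Strain: cln2 rad14 yeast, altered in cell cycle control and DNA damage repair. Read-out: growth inhibition vs vehicle.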

[9] = NCI Yeast Anticancer Drug Screen. Data for the bub3 strain (AID 167); settings: S. cerevisiae bub3 mutant strain, active compounds read high
In short: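 Compounds were applied to a genetically altered yeast strain carrying a cell-cycle control defect. Growth inhibition was scored against vehicle-treated controls.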

[10] = NCI Yeast Anticancer Drug Screen. Data for the wt2 strain (AID 169);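 further: 0% = growth of vehicle-treated yeast cultures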; settings: S. cerevisiae wt2 strain growth inhibition, active compounds read high
In short: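 Growth of compound-treated yeast is measured and expressed as inhibition relative to vehicle-only controls.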

[11] = NCI Yeast Anticancer Drug Screen. Data for the mlh1 strain (AID 171);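 further: 0% = growth of vehicle-treated control cultures of the same strain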; settings: S. cerevisiae mlh1 strain growth inhibition, active compounds read high
In short: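 Test agents were incubated with yeast bearing a defined DNA damage repair or cell cycle control alteration; values are growth inhibition normalised to vehicle-treated cultures.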

[12] = NCI Yeast Anticancer Drug Screen. Data for the sgs1 strain (AID 173);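 further: 0% = growth of vehicle-only control cultures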; settings: S. cerevisiae sgs1 mutant, active compounds read high
In short: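 Strain with an altered DNA repair or cell cycle pathway exposed to compound. Growth then measured. Value = inhibition versus vehicle control.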

[13] = NCI Yeast Anticancer Drug Screen. Data for the mlh1 rad18 strain (AID 175); settings: S. cerevisiae mlh1 rad18 strain growth inhibition, active compounds read high
In short: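 A repair-deficient yeast strain is exposed to test compound, and growth is scored relative to vehicle-treated controls.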

[14] = NCI Yeast Anticancer Drug Screen. Data for the rad18 strain (AID 177); settings: S. cerevisiae rad18 mutant growth inhibition, active compounds read high
In short: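 DNA-repair-defective yeast; compound treatment; growth inhibition scored against vehicle.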

[15] = at 5.0 µM (retest, dose inferred, filed as 0.5)
[16] = at 50.0 µM (retest, dose inferred, filed as 5.0)

Measured: growth inhibition

CC(C)(C)[Si](C)(C)OCC1OC(n2cnc3c(N)ncnc32)C2OC(=S)OC12 (stereo not drawn)
active: [3]; at 100.0 µM 98% | [5]; at 100.0 µM 96% | [8]; [16] 98% | [12]; at 100.0 µM 80% | [14]; at 100.0 µM 86%
inactive: [1]; at 1.2 µM 1% | [1]; at 3.7 µM -1% | [1]; at 11.0 µM 0% | [1]; at 33.0 µM 2% | [1]; at 100.0 µM 17% | [2]; at 1.2 µM -1% | [2]; at 3.7 µM 0% | [2]; at 11.0 µM 0% | [2]; at 33.0 µM -29% | [2]; at 100.0 µM 14% | [3]; at 1.2 µM -1% | [3]; at 3.7 µM 5% | [3]; [15] 5% | [3]; at 11.0 µM -19% | [3]; at 33.0 µM 17% | [3]; [16] 45% | [3]; at 50.0 µM 4.45% | [4]; at 1.2 µM 0% | [4]; at 3.7 µM 2% | [4]; [15] 5% | [4]; at 11.0 µM 2% | [4]; at 33.0 µM 7% | [4]; [16] 56% | [4]; at 50.0 µM 40% | [4]; at 100.0 µM 28% | [5]; at 1.2 µM 0% | [5]; at 3.7 µM 2% | [5]; at 11.0 µM 3% | [5]; at 33.0 µM 11% | [6]; [15] 5% | [6]; [16] 29% | [6]; at 50.0 µM 11.6% | [7]; at 1.2 µM -2% | [7]; at 3.7 µM -3% | [7]; at 11.0 µM -1% | [7]; at 33.0 µM -2% | [7]; at 100.0 µM 9% | [8]; [15] 3% | [8]; at 50.0 µM -15.6% | [9]; at 1.2 µM 0% | [9]; at 3.7 µM 2% | [9]; [15] -42% | [9]; at 11.0 µM 3% | [9]; at 33.0 µM 3% | [9]; [16] 3% | [9]; at 50.0 µM 48.4% | [9]; at 100.0 µM 10% | [10]; at 1.2 µM -1% | [10]; at 3.7 µM 9% | [10]; at 11.0 µM 1% | [10]; at 33.0 µM 2% | [10]; at 100.0 µM 36% | [11]; at 1.2 µM -1% | [11]; at 3.7 µM -2% | [11]; at 11.0 µM -3% | [11]; at 33.0 µM 0% | [11]; at 100.0 µM 37% | [12]; at 1.2 µM -1% | [12]; at 3.7 µM 2% | [12]; at 11.0 µM 4% | [12]; at 33.0 µM 14% | [13]; [15] 7% | [13]; [16] 22% | [13]; at 50.0 µM 48.1% | [14]; at 1.2 µM -1% | [14]; at 3.7 µM 1% | [14]; at 11.0 µM 6% | [14]; at 33.0 µM 22%
